An excerpt weighted towards active compounds, which were near 11% of everything screened.
KDM4E inh = qHTS Assay for Inhibitors of Human Jumonji Domain Containing 2E (JMJD2E). Lysine-specific demethylase 4E (Homo sapiens), B2RXH2. JMJD2E catalytic domain, FDH-coupled NADH fluorescence (FDH is formaldehyde dehydrogenase). Potency, µM (doses to about 57.1 µM), for the others: at the top dose activity change, negative = inhibition, hits mostly inhibitors. 230,000 tested, 1.6% active. AID 2147, 2009;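 further: potency means the concentration at half of the fitted maximal effect; 0% = wells with enzyme and -100% = buffer wells without enzyme; nearly all actives have a fitted effect of over 50% in size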
PNC inhibitor = High Content Assay for Compounds that inhibit the Assembly of the Perinucleolar Compartment. PC3M PTB-GFP, PNC prevalence imaging, 16 h; stronger effect = lower value. activity change (PNC), negative = inhibition, % at 10 µM. 140,000 tested, 3.1% active. AID 2417, 2010;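 active means readout at or below -70, meaning at least 70% loss of cells showing the perinucleolar compartment, a nuclear body marking cancer cells; inconclusive means readout between -30 and a set limit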;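 further: plate controls were DMSO wells for no effect and camptothecin positive control wells for full effect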
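Compounds are pinned in duplicate onto adhered PC3M cells stably expressing GFP-tagged PTB and incubated 16 h at 37 C. Cells are then fixed, nuclei stained with Hoechst, and PNC-positive cells counted.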
HPGD inh = qHTS Assay for Inhibitors of HPGD (15-Hydroxyprostaglandin Dehydrogenase). 15-hydroxyprostaglandin dehydrogenase [NAD(+)] (Homo sapiens), P15428. purified HPGD, NADH fluorescence kinetic, PGE2 substrate. Potency, µM, without a hit: at the highest dose activity change, negative = inhibition, actives largely listed as inhibitors. 150,000 tested, 4.3% active. AID 894, 2007; further: potency means the concentration at half of the fitted maximal effect
Target sequence (P15428 whole entry, looked up): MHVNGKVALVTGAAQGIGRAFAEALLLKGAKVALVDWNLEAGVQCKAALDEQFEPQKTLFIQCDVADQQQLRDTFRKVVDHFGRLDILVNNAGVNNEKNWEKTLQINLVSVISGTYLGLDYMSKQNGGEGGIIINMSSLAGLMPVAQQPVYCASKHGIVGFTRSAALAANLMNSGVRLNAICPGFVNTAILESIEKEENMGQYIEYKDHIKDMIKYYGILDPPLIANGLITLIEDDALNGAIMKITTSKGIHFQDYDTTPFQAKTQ
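NADH formation kinetics: reaction with 30 uM PGE2 and 1 mM NAD+ (final), 20 nM enzyme, Tris-HCl pH 8 with Tween 20, after 15 min compound preincubation at room temperature. Fluorescence change, last versus first of five reads.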
ALDH1A1 inh = qHTS Assay for Inhibitors of Aldehyde Dehydrogenase 1 (ALDH1A1) | Aldehyde dehydrogenase 1A1 (Homo sapiens), P00352 | Purified ALDH1A1, NADH fluorescence, propionaldehyde substrate | Potency, µM (highest dose often 75.3 µM), for inactives: at the top dose activity, negative = inhibition, most hits filed as inhibitors | 220,000 tested, 7.3% active | AID 1030, 2008;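 further: potency means the concentration at half of the fitted maximal effect; plate controls were no enzyme wells and a reference inhibitor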
Numbers without * were called inactive; ? = inconclusive; nt = not tested or not shown; ! = not confirmed by another sample; [ ] = remark or other dose. Unless noted, the call rests on the fitted dose curve; in most records, active means well fitted inhibition curve with a large enough effect (not every such curve was filed as active); inconclusive means small, poorly fitted or top-dose-only effect, or another doubt; inactive means no such curve, though single readings can be large or run the other way. Unless noted, on the % scale 0 is the no-effect control and ±100 the full control effect.

SMILES | KDM4E inh | PNC inhibitor | HPGD inh | ALDH1A1 inh
COc1ccc(C2Nc3ccccc3C(=O)N2Cc2ccco2)cc1COc1ccc(F)cc1 (stereo not given) | 14% | 141 | ? | 2.5µM*
O=C(NCCCO)c1ccc2nc(-c3ccco3)c(-c3ccco3)nc2c1 | 13µM* | nt | nt | ?
O=C(CN1C(=O)C(=O)N(Cc2ccccc2)C1=O)Nc1ccc(F)c(Cl)c1 | 6% | nt | nt | 4%
Cc1cc(N)n(-c2ccccn2)n1 | 1% | nt | nt | 6%
COc1cccc(SCC2(O)CCN(C(=O)c3ccc(Cl)cc3)CC2)c1 | 3% | nt | nt | ?
Cc1c(C(=O)NCCSCc2cccc(C(F)(F)F)c2)cnn1-c1ccc(Cl)cc1 | -13% | nt | nt | 13%
COc1ccccc1N=Cc1nc(-c2ccccc2)oc1OC(C)=O | -1% | ? | ? | 7.1µM*
CCCC(=O)OCCNc1cc(Sc2nccn2C)c2nonc2c1[N+](=O)[O-] | -1% | -20 | 28µM* | ?
O=c1c(O)cccc2cc(O)c(O)c(O)c12 | 4µM* | nt | 5µM* | 8.9µM*
O=C(Nc1ccc(C(=O)N2CCOCC2)cc1)c1cccs1 | 2% | -12 | 14µM* | -8%
CCOC(=O)N1CCN(c2c(NCCOC)c(=O)c2=O)CC1 | -20% | -25 | -15% | 32µM*
C=CCN1C(=O)/C(=C/c2ccc(O)cc2)S/C1=N/c1nccs1 | -4% | 3 | -8% | 3.2µM*
CCNc1ncc2nc(-c3cn(C)c4ccccc34)c(=O)n(Cc3ccc(F)cc3)c2n1 | nt | nt | nt | -7%
Cc1ccc(NC2=NCC(=O)N2Cc2ccc3c(c2)OCO3)c(C)c1 | 5% | -100* | -1% | -3%
CCCCCCCNC1=CC(=O)CC(c2ccco2)C1 (stereo not given) | -14% | 1 | -9% | 25µM*
Cc1nc(N2CCCCC2)sc1C(=O)c1ccc(SCCO)c([N+](=O)[O-])c1 | -11% | nt | nt | 13µM*
Cc1ccc(S(=O)(=O)/N=C/c2ccc(N(C)C)cc2)cc1 | -20% | 29 | -17% | 13µM*
CCC[C@@H]1C[C@@]1(CCC)[C@@H](NC(=O)Oc1ccccc1)c1ccc(C(=O)OC)cc1 | 0% | nt | -5% | 3%
CCOC(=O)N1CCN(C(=O)c2ccc3c(=O)n(Cc4ccccc4)c(=S)[nH]c3c2)CC1 | 1% | 57 | -14% | ?
O=S(=O)(c1ccc(Cl)c(NC(=S)N/N=C/c2ccc(O)cc2)c1)N1CCOCC1 | ? | ? | -27% | 10µM*
c1ccc(-n2nnc3c(N4CCOCC4)ncnc32)cc1 | -3% | -21 | 28µM* | ?
CC1(C)COC(/C=C/c2cccc([N+](=O)[O-])c2)=N1 | 1% | nt | nt | 14µM*
CN1CCCN(C)C1c1cc([N+](=O)[O-])ccc1O | nt | nt | -9% | 12%[13.5 µM]
Cc1cc(C)nc(SCC(=O)N2CCCCC2)n1 | -1% | ? | 7.9µM* | ?
COC(=O)c1nn(-c2ccc(OC)cc2)c(=O)c2c(N)sc(C)c12 | 7% | 44 | -27% | 7.9µM*
SMILES | KDM4E inh | PNC inhibitor | HPGD inh | ALDH1A1 inh
COC(=O)c1cc(C(=O)Nc2ccc(S(N)(=O)=O)cc2)cc([N+](=O)[O-])c1 | 8% | nt | nt | 12%
Brc1ccc(Nc2ncnc3[nH]ncc23)cc1 | 7% | nt | nt | nt
CC(=O)Nc1ccc(Cl)c(C(N)=O)c1 | 0% | 20 | -1% | 5%
COc1ccc(S(=O)(=O)NCc2ccccn2)cc1 | 4% | -14 | 2% | 4%
COC(=O)[C@@]1(Cc2ccc(F)cc2)[C@H]2c3cc(C(=O)N(C)C)n(Cc4cc(F)c(F)c(F)c4)c3C[C@H]2CN1C(=O)c1ccccc1 | 14% | nt | -4% | 12%
Cc1nc(SCC(=O)NCCc2ccccc2)c2oc3ccccc3c2n1 | -1% | -100* | -20% | -1%
Cc1ccc(/C=C/C(=O)Nc2ncc(C)s2)o1 | ? | 29 | -10% | ?
O=C(CN1CCN(c2ncc(C(F)(F)F)cc2Cl)CC1)N1CCN(c2ncc(C(F)(F)F)cc2Cl)CC1 | -3% | 42 | -26% | 4µM*
Cc1onc(-c2ccccc2)c1C(=O)c1ccccc1 | -2% | nt | nt | nt
Cc1nc(SCC(=O)NC(C)c2ccccc2)c2oc3ccccc3c2n1 (stereo not given) | 3% | 61 | -12% | -7%
C[C@@H]1O[C@H](O[C@@H]2[C@H](C)O[C@H](O[C@@H]3[C@H](C)O[C@H](O[C@H]4CC[C@]5(C)[C@@H](CC[C@@H]6[C@H]5C[C@@H](O)[C@]5(C)[C@@H](C7=CC(=O)OC7)CC[C@]65O)C4)C[C@@H]3O)C[C@@H]2O)C[C@H](O)[C@@H]1O | -1%[25.5 µM] | nt | -4% | 13%[20.9 µM]

Compound activity: PubChem, National Center for Advancing Translational Sciences (NCATS)
